# TDP1 block – inhibitors of human tyrosyl-DNA phosphodiesterase TDP1. Q9NUW8. recombinant TDP1, AlphaScreen DNA substrate cleavage. Potency, µM (titrated, usually from 130 µM), for inactives: at the top dose activity change, negative = inhibition, most hits filed as inhibitors. hit rate 0.28% among 350,000. AID 485290; also: nearly all actives have a fitted effect of over 40% in size
#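 AlphaScreen read-out: signal falls as enzyme removes the 3' tyrosine-FITC from a 5'-biotinylated DNA oligo (15 nM, 5 min, RT). Enzyme was E. coli-made recombinant Tdp1 at 1 nM, exposed to compound for 15 min beforehand; beads 10 ug/ml, 10 min.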
# DT40 TDP1 CPT – DT40-hTDP1 cell growth loss with CPT; chicken DT40 Tdp1-/-;hTDP1 cells + 20 nM CPT, ATP luminescence, 48 h; Potency, µM (top dose mostly 46.2 µM), without a hit: at the highest dose activity change, negative = growth inhibition, actives largely listed as inhibitors; hit rate 12% among 420,000; also: nearly all actives have a fitted effect of over 55% in size
#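 Chicken DT40 Tdp1-/- cells stably complemented with human TDP1 were seeded at 400 cells/well in medium containing 20 nM camptothecin, exposed to pin-transferred compounds, and grown at 37 °C for at least 48 hr. Viability was read as ATP luminescence.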
# Gal4-VP16 FLuc – inhibits Gal4-VP16 luciferase reporter, ROR gamma counter-screen | Drosophila S2 Gal4-VP16 UAS-luciferase, luminescence, 20 h | Potency, µM (titrated, usually from 53.6 µM), for inactives: top-dose activity, negative = inhibition, hits mostly inhibitors | hit rate 3.5% among 310,000 | AID 2546;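 also: Gal4-VP16 expression switched on by copper sulfate through the metallothionein promoter; nearly all actives have a fitted effect of over 50% in size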
# DT40 TDP1 no CPT – qHTS for Inhibitors of human tyrosyl-DNA phosphodiesterase 1 (TDP1): qHTS in cells in absence of CPT; AID 686978, 2013; hit rate 15% among 420,000; Potency, µM (top dose mostly 46.2 µM), inactives show at the highest dose activity change, negative = growth inhibition, usual class: inhibitors; DT40 Tdp1-/- hTDP1 cells, no CPT, ATP luminescence, 48 h; also: nearly all actives have a fitted effect of over 55% in size
#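 A cellular qHTS used chicken DT40 cells lacking endogenous Tdp1 but carrying stably transfected human TDP1. Compounds were applied without camptothecin, and cell growth kinetics were judged by ATP-dependent luminescence after ≥48 hr.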
# RORg inh – inhibitors of mouse ROR gamma transcriptional activity; Drosophila S2 Gal4-RORgamma UAS-luciferase reporter, 20 h; hit rate 5.4% among 310,000; P51450; AID 2551; Potency, µM (doses to about 53.6 µM), inactives show top-dose activity change, negative = inhibition, usual class: inhibitors; also: nearly all actives have a fitted effect of over 60% in size
# Target sequence (P51450 whole entry, looked up, the tested form may be a part): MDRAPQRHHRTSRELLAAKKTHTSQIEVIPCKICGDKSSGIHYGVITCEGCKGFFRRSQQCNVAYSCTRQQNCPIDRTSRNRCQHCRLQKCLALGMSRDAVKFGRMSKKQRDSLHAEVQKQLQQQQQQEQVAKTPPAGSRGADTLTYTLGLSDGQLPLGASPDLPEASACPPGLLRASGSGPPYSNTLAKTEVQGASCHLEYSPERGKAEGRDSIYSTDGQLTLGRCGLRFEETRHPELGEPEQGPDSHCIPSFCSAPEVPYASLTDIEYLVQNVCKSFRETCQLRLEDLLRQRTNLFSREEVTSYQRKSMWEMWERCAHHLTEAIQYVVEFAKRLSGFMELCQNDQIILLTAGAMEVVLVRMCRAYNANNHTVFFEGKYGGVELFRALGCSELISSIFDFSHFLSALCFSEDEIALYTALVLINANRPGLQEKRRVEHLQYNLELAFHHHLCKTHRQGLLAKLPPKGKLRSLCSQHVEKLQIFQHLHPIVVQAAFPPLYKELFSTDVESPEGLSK
#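 Stably transfected Drosophila Schneider cells are the test system, with ROR gamma fused to Gal4 and luciferase under UAS control; luminescence is read after 20 hr of 700 uM copper sulfate induction at ambient temperature.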
# Active calls of the source: *; ? = inconclusive; nt = not tested or not shown; [ ] = another dose, or the depositor's remark. Sampled rows, rich in hits. Any-hit rate of the full collection: about 19%. Calls follow the shape of the dose curve; as a rule, active = well fitted curve in the direction sought with a large enough effect; inconclusive = small, poorly fitted or top-dose-only effect, or another doubt; inactive = no such curve, though single readings can be large; an effect the other way counts as inactive or inconclusive. % is scaled to controls: 0 for no effect and ±100 for the full control effect; potency is read from the fitted curve at half-maximal effect.
SMILES,TDP1 block,DT40 TDP1 CPT,Gal4-VP16 FLuc,DT40 TDP1 no CPT,RORg inh
COc1ccc(N(C)S(=O)(=O)c2cccc(C(=O)N3CCN(c4cccc(C)c4C)CC3)c2)cc1,nt,?,nt,16µM*,nt
Cc1ccc(C)c(NC(=S)NCCc2ccc(S(N)(=O)=O)cc2)c1,nt,-11%,nt,0%,nt
S=c1[nH]nc(-c2ccc3ccccc3n2)n1-c1ccc2ncccc2c1,-5%,-1%,?,-18%,?
Cc1ccc(C2(c3ccccc3)NC(=O)N(CC(=O)NC3CCCCC3)C2=O)cc1C (centres undefined),-8%,?,nt,18µM*,nt
COc1cccc(C(O)c2nc(-c3ccc(N(C)C)cc3)cs2)c1 (centres undefined),nt,23µM*,nt,16µM*,nt
C1=Nc2ccccc2/C1=C/c1ccccc1,nt,4.5µM*,nt,13µM*,nt
Cc1ccc(NC(=O)c2ccc3c(SCC(=O)O)c4c(nc3c2)CCCC4)c(Br)c1,3%,-19%,6%,9%,15%
CC1CC(C)CN(C(=O)C2CCCN(c3ncnc4c3nc3n4CCCCC3)C2)C1 (centres undefined),6%,23µM*,-11%,15µM*,28%
CN(C)c1ccc(NC(=O)CN2CCN(c3ccc(F)cc3)CC2)cc1,6%,0%,-7%,1%,-5%
CCOC(=O)c1cnc2c(ccc3ccccc32)c1NCCO,-4%[56.1 µM],?,?,21µM*,32%
Cc1ccccc1Nc1c(C)c(C)nc2ncnn12,nt,16µM*,-3%,21µM*,?
COC(=O)c1ccc(NC(=O)Nc2ccc(F)cc2F)cc1,4%,8.2µM*,-9%,6.5µM*,-4%
CCC12CN3CCN(CC(C3)/C1=N\NC(=O)c1ccc(Cl)cc1)C2,2%,?,-26%,?,-4%
CSCCC(NC(=O)c1ccccc1Cl)C(=O)NNC(=O)c1ccccc1O (centres undefined),-1%,?,nt,?,nt
O=C(COc1ccccc1)NNC(=O)COc1ccc([N+](=O)[O-])cc1,2%,-6%,-9%,-15%,2%
O=C(NC1=NCCS1)C12CC3CC(CC(C3)C1)C2,-3%,-3%,22µM*,-34%,7.1µM*
COc1cc(-c2noc(C)c2C#Cc2nccn2C)cc(OC)c1OC,nt,16µM*,-2%,13µM*,-34%
COc1ccc(C(=O)N2CCC(c3nc(-c4ccc(S(=O)(=O)N5CCCC5)cc4)no3)CC2)cc1,2%,23µM*,nt,21µM*,nt
CCCCCC[n+]1ccccc1/C=C/c1ccc(N(C)C)cc1,nt,0.058µM*,nt,0.052µM*,nt
NC(=O)CC(NC(=O)c1cccc(Br)c1)c1ccc(N2CCC(Br)CC2)c([N+](=O)[O-])c1 (centres undefined),nt,21µM*,?,?,35%
O=C(N/N=C/c1c[nH]c2ccccc12)c1sc2ccccc2c1Cl,11%,-3%,?,?,?
CCOc1cc(/C=N/NC(=O)c2ccccc2OCc2ccc(F)cc2)ccc1O,1%,?,nt,13µM*,nt
O=C(/C=C/c1cccs1)N1CCCC1,nt,2%,0%,14%,10%
COc1ccc(CCN2C(=O)CCC2(C)c2nnnn2-c2c(C)cccc2C)cc1OC (centres undefined),nt,-28%,nt,-28%,nt
CC1CCCN(S(=O)(=O)c2cccc([N+](=O)[O-])c2)C1 (centres undefined),nt,-13%,-8%,?,0%
COc1ccc(-c2noc(CNS(=O)(=O)c3ccc(Br)cc3)n2)cc1OC,2%,?,nt,?,nt
CCCCNC(=O)c1nc(C2CCN(S(=O)(=O)c3c(F)cccc3F)CC2)oc1-c1cccc(C(F)(F)F)c1,nt,7%,nt,-10%,nt
CCn1c(=O)cc(SCC(=O)Nc2cc(OC)c(OC)c(OC)c2)c2ccccc21,-2%,23µM*,-1%,?,33%
Cc1c(Cl)cccc1N1C(=O)c2ccccc2C1=O,-1%,6%,nt,-12%,-8%[0.365 µM]

# Screening data: PubChem BioAssay, National Center for Advancing Translational Sciences (NCATS)
